SMILES strings stand for the structures. Hit rate of the full screen: of about 3,300 compounds, about 280 (8.5%) were called active.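 The calls were made as follows: active = mean growth inhibition over the two runs of 50% or more; inactive = mean growth inhibition under 50%.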 Many of the other results were omitted from the sample, so actives are more common in it than they were.

This experiment can be described thus: A549 NSCLC cell proliferation inhibitors – ATP luminescence, human non-small cell lung line, primary screen (AID 371).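 Also: compound exposure lasted 72 h before the ATP read; 0% = untreated cell signal and 100% = no luminescence left.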 Particulars: at 10 µM, active compounds read high.
As to `CN(C)CCOC(=O)c1cn(Cc2ccccc2)c2ccccc12`, the growth inhibition was 61.2% (active). The same measure for `CCN(CC)CCCNC(=O)c1c(O)c2ccccc2n(Cc2ccccc2)c1=O`: 91.6% (active); for `Clc1ccc(COC(Cn2ccnc2)c2ccc(Cl)cc2Cl)c(Cl)c1` (stereo not given): 92.5% (active). The same measure for `CC1CCC(C(C)C)C(OP(N)(=O)c2ccccc2)C1` (stereo not given): 16.9% (inactive); for `O=C(O)CCCc1ccc(N(CCCl)CCCl)cc1`: 50.8% (active). `CCC(=NCCOc1ccc(Cl)cc1)c1c(O)n(C)c(=O)n(C)c1=O`: the growth inhibition is 55.2% (active).

As for `CC(=NCCO)c1c(O)n(C)c(=O)n(C)c1=O`, the growth inhibition is -4.52% (inactive). Regarding `CCOCCN1CCC(OC(C)=O)C(C)C1` (stereo not given), the growth inhibition was 1.45% (inactive). The result for `OC(Cc1ccccc1)(c1ccccc1)C1CN2CCC1CC2` (stereo not given) reads 34.4% (inactive); that for `O=c1[nH]c(=O)n(Cc2ccco2)c(O)c1C=NCc1ccc2c(c1)OCO2`, 18.1% (inactive); that for `C=CCC1(CN2CCCCCC2=O)C(=O)NC(=O)NC1=O`, 2.99% (inactive). As for `CC(C)OC(=O)c1c(N)n(Cc2ccco2)c2nc3ccccc3nc12`, the growth inhibition is 18.6% (inactive). The same measure for `Cn1c(O)c(C(=O)c2ccccc2Cl)c(=O)n(C)c1=O`: 2.11% (inactive); for `C[C@H]1CCCC(=O)CCCCCc2cc(O)cc(O)c2C(=O)O1`: 52.1% (active); for `c1ccc2c(c1)[nH]c1cnccc12`: -5.8% (inactive). As for `CNCCc1nc(N)n[nH]1`, the growth inhibition is 1.61% (inactive). In the case of `O=C1C2CCN(CC2)[C@@H]1Cc1ccc2ccccc2c1O`, the growth inhibition is 7.73% (inactive). For the molecule `COc1ccc(C2SCC(=O)Nc3c2c(=O)[nH]n3C2CCCCCC2)cc1` (stereo not given), the growth inhibition is 25.3% (inactive). The result for `CC(=O)OC1(c2ccc(C)cc2)CN2CCC1c1ccccc12` (stereo not given) reads 6.24% (inactive); that for `O=C(COc1ccc2ccccc2c1)N1CCN(C2CCN(Cc3ccccc3)CC2)CC1`, 36.9% (inactive); that for `CCC(=NCCN1CCCCC1)c1c(O)n(C)c(=O)n(C)c1=O`, -4.37% (inactive). Consider `CC(C)[C@@]1(NC(=O)[C@@H]2C=C3c4cccc5[nH]cc(c45)C[C@H]3N(C)C2)O[C@@]2(O)[C@@H]3CCCN3C(=O)[C@H](Cc3ccccc3)N2C1=O`, for which the growth inhibition is 35.2% (inactive). As for `CCN(CC)CCCC(C)N=C(c1ccccc1)c1c(O)n(C)c(=O)n(C)c1=O` (stereo not given), the growth inhibition is 7.06% (inactive).

On to `CCN(CC)CCN=Cc1c(O)n(CCc2ccccc2)c(=O)[nH]c1=O`, for which the growth inhibition was 2.4% (inactive). In the case of `Cc1ccc2c(c1)[C@@H]1CN(C)CC[C@@H]1N2C(=O)Nc1cccc(C(F)(F)F)c1`, the growth inhibition is 83% (active). As for `CCCC12CN3CN(C1)CC(CCC)(C3)C2O` (stereo not given), the growth inhibition was -0.83% (inactive). The result for `Cn1c(O)c(C=NCCCNC2CCCCC2)c(=O)n(C)c1=O` reads 0.52% (inactive); that for `O=C1c2ccccc2C(=O)N1Cc1nc2ccccc2c(=O)n1-c1cccnc1`, -0.22% (inactive). For the molecule `COc1cccc(CN2CCN(C(=O)COc3ccc4ccccc4c3)CC2)c1`, the growth inhibition was 33.9% (inactive). The result for `CC(=O)C1(c2ccccc2)CCNCC1` reads 2.01% (inactive); that for `O=C(c1ccco1)C12CN3CN(CN(C3)C1)C2`, -3.02% (inactive); that for `O=c1[nH]c(O)c(C=NC2CCN(Cc3ccccc3)CC2)c(=O)[nH]1`, 6% (inactive). The result for `OCCOCC#CCN1CCOCC1` reads 0.81% (inactive); that for `CC1=C(C(=O)OC(C)C)[C@]2(C(=O)N(CC(N)=O)c3ccccc32)C(C#N)=C(N)O1`, 5.06% (inactive); that for `Cc1c2ccncc2c(C)c2c1[nH]c1ccccc12`, 95% (active).

In the case of `O=C(Nc1ccncc1)c1c(O)c2ccccc2n(Cc2ccccc2)c1=O`, the growth inhibition is 68.1% (active). The same measure for `CCCCCCn1c(O)c(C=NCCN2CCCCC2)c(=O)[nH]c1=O`: -5.08% (inactive); for `CCOc1ccccc1-n1c(O)c(C=Nc2ccc(N(CC)CC)cc2)c(=O)[nH]c1=O`: 45.4% (inactive). Take `C[C@@]1(CO)[C@H](O)CC[C@@]2(C)[C@H]1CC[C@H]1C[C@@H]3C[C@@]12CC[C@]3(O)CO`: the growth inhibition is 69.6% (active).

For `CCCCCCn1c(O)c(C(C)=NC)c(=O)[nH]c1=O`, the growth inhibition is 8.94% (inactive).

Take `Clc1ccc(COC(Cn2ccnc2)c2ccc(Cl)cc2Cl)cc1` (stereo not given): the growth inhibition was 91.6% (active). Turning to `O=c1[nH]c(=O)n(CCc2ccccc2)c(O)c1C=NCCN1CCNCC1`, the growth inhibition was -7.13% (inactive). The result for `Cc1c(N=Cc2c(O)n(CCc3ccccc3)c(=O)[nH]c2=O)c(=O)n(-c2ccccc2)n1C` reads 79.2% (active).

As to `CCCCCCn1c(O)c(C=Nc2c(C)n(C)n(-c3ccccc3)c2=O)c(=O)[nH]c1=O`, the growth inhibition was 6.23% (inactive). `COc1ccc(C(=O)CN2CCOCC2)cc1F`: the growth inhibition is 16% (inactive). The same measure for `COc1ccc(Cn2c(O)c(C=NCCCn3ccnc3)c(=O)[nH]c2=O)cc1`: -7.41% (inactive); for `O=C(CCCN1CCC2(CC1)C(=O)NCN2c1ccccc1)c1ccc(F)cc1`: 54.1% (active).

On to `Cc1c(N=Cc2c(O)n(Cc3ccco3)c(=O)[nH]c2=O)c(=O)n(-c2ccccc2)n1C`, for which the growth inhibition is -0.44% (inactive).

In the case of `CN1CCc2c(c(N3CCCCC3)nc3n[nH]c(N)c23)C1`, the growth inhibition is 0.74% (inactive). The result for `CCCCSP1(=S)NCCCO1` (stereo not given) reads 19.6% (inactive); that for `C=CCn1c(O)c(C=NCCN(C)C)c(=O)[nH]c1=O`, 2.68% (inactive); that for `Cc1c(N=Cc2c(O)n(CCc3ccc(F)cc3)c(=O)[nH]c2=O)c(=O)n(-c2ccccc2)n1C`, 12.3% (inactive). The result for `CCOc1ccc(-n2c(O)c(C=Nc3ccc(N(CC)CC)cc3)c(=O)[nH]c2=O)cc1` reads 9.98% (inactive). `OC(c1ccc(F)cc1)C(c1ccccc1)N1CCOCC1` (stereo not given): the growth inhibition is 7.16% (inactive). In the case of `O=P(c1ccccc1)(c1ccccc1)N1CCCCC1`, the growth inhibition is 8.66% (inactive). Regarding `O=c1[nH]c(=O)n(CCc2ccccc2)c(O)c1C=NCCCn1ccnc1`, the growth inhibition was -3.73% (inactive). The result for `O=c1[nH]c(=O)n(Cc2ccccc2)c(O)c1C=NCCN1CCNCC1` reads 4.69% (inactive). For the molecule `CCCCSP1(=S)NCCCN1`, the growth inhibition was 2.57% (inactive).

For the molecule `COCCOC(=O)C1=C(N)Oc2c(c(=O)oc3ccccc23)[C@@]12C(=O)Nc1ccccc12`, the growth inhibition was -4.66% (inactive).

On to `CCCc1nc2ccccc2c(=O)n1-c1ccccc1OC`, for which the growth inhibition is -0.02% (inactive). As for `CCOc1ccc(Cc2c(O)[nH]c(=O)[nH]c2=O)cc1`, the growth inhibition is -5.3% (inactive).

With `CCCN(CC#CCO)CCC`, the growth inhibition was 0.1% (inactive).

With `COc1cc2[nH]c(=O)n(-c3cccc(Cl)c3)c(=O)c2cc1OC`, the growth inhibition was 3.67% (inactive).

For the molecule `OC1(c2ccc(F)cc2)CCNC1` (stereo not given), the growth inhibition is -3.04% (inactive).

Consider `CCCCC1(CN2CCCC2=O)C(=O)NC(=O)NC1=O`, for which the growth inhibition was 3.02% (inactive). The result for `O=c1[nH]c(=O)n(Cc2ccco2)c(O)c1C=NCCN1CCOCC1` reads 0.93% (inactive); that for `CC(C)[C@@]1(NC(=O)[C@@H]2C[C@@H]3c4cccc5[nH]cc(c45)C[C@H]3N(C)C2)O[C@@]2(O)[C@@H]3CCCN3C(=O)[C@H](Cc3ccccc3)N2C1=O`, 85.1% (active). As for `O=c1[nH]c(=O)n(Cc2ccccc2)c(O)c1C=NCCN1CCOCC1`, the growth inhibition is -6.38% (inactive). Consider `Clc1ccc(CSC(Cn2ccnc2)c2ccc(Cl)cc2Cl)cc1` (stereo not given), for which the growth inhibition was 93.2% (active). The result for `CCOC(C(=O)OCC(O)CN(CC)CC)(c1ccccc1)c1ccccc1` (stereo not given) reads 15.7% (inactive); that for `c1ccc(Cn2ccnc2)cc1`, 8.97% (inactive); that for `CCCCNC(=O)Nc1ccc(C(O)(C(=O)OCC)C(F)(F)F)cc1` (stereo not given), -3.41% (inactive). With `CN1CCC(OC(=O)C2c3ccccc3Oc3ccccc32)CC1`, the growth inhibition was 13% (inactive). The result for `O=c1[nH]c(=O)n(C2CCCCC2)c(O)c1C=NCCCn1ccnc1` reads 3.81% (inactive); that for `C[C@H]1CCC/C=C/C2C[C@H](O)CC2[C@H](O)/C=C/C(=O)O1` (stereo not given in full), 76% (active). As to `CCOC(=O)c1cc(C)n(CCc2cnc[nH]2)c1C`, the growth inhibition was 9.02% (inactive).

`COc1ccc2[nH]cc(CCN(C)C)c2c1`: the growth inhibition is 1.86% (inactive).

Take `CC(C)(C)OC(=O)c1c(N)n(Cc2ccco2)c2nc3ccccc3nc12`: the growth inhibition is 56.9% (active). As to `Nc1c(C(=O)NCc2ccco2)c2nc3ccccc3nc2n1Cc1ccc(F)cc1`, the growth inhibition is 86.7% (active).

Take `CCCCOCCCn1c(N)c(C(=O)OCCOC)c2nc3ccccc3nc21`: the growth inhibition was 23.4% (inactive). Regarding `C=CCn1c(O)c(C=Nc2ccc(N(CC)CC)cc2)c(=O)[nH]c1=O`, the growth inhibition was 4.7% (inactive).

With `CCCCNC(=O)Nc1ccc(C(O)(C(=O)OC)C(F)(F)F)cc1` (stereo not given), the growth inhibition was -4.53% (inactive). The result for `CC1CN=C(Nc2ccc(N(C)C)cc2)S1` (stereo not given) reads 0.47% (inactive); that for `CN1CCc2nc(SCC(=O)OC(C)(C)C)c(C#N)cc2C1`, 25.1% (inactive); that for `O=c1c(C=NCCN2CCNCC2)c(O)n(C2CCCCC2)c(=O)n1C1CCCCC1`, 82.3% (active). As to `Nc1c(C(=O)NCc2ccco2)c2nc3ccccc3nc2n1CCN1CCCCC1`, the growth inhibition is 91.8% (active). Turning to `O=c1[nH]c(=O)n(-c2cccc(Cl)c2)c(O)c1C=NCCN1CCCCC1`, the growth inhibition was 4.68% (inactive). As to `COc1cccc(-n2c(C)nc3ccccc3c2=O)c1`, the growth inhibition was 9.28% (inactive). Regarding `CCOc1ccccc1-n1c(O)c(C=Nc2c(C)n(C)n(-c3ccccc3)c2=O)c(=O)[nH]c1=O`, the growth inhibition was 0.12% (inactive). The result for `CC(C)[C@H]1C(=O)N2CCC[C@H]2[C@]2(O)O[C@](NC(=O)[C@@H]3C=C4c5cccc6[nH]cc(c56)C[C@H]4N(C)C3)(C(C)C)C(=O)N12` reads 37.3% (inactive); that for `COCC(C)OC(=O)c1c(N)n(Cc2ccco2)c2nc3ccccc3nc12` (stereo not given), 14% (inactive).

Turning to `CCCCOCCCn1c(N)c(C(=O)OC(C)COC)c2nc3ccccc3nc21` (stereo not given), the growth inhibition is 36.6% (inactive). With `CCN(CC)c1ccc(N=Cc2c(O)n(-c3ccccc3C)c(=O)[nH]c2=O)cc1`, the growth inhibition is 29.6% (inactive).

`CC1(C)NCCN2C(=O)CSC21` (stereo not given): the growth inhibition was -1.76% (inactive). The result for `COCCOC(=O)c1c(N)n(Cc2ccco2)c2nc3ccccc3nc12` reads 12.9% (inactive).

Values taken from PubChem BioAssay AID371 (SRMLSC, 2006).
